We go through 39 compounds from PubChem BioAssay (NCI).

Each structure is given as a SMILES string. Compounds without any hit were thinned out: in the full panel of roughly 83,000, 20% have a hit.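 Results are percent growth after 48 hours of single-concentration exposure. 100 means growth as in untreated cells, lower positive values show inhibition; negative values down to -100 show cell death.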 Values without a mark were called inactive. Active and inactive are the calls of the source. How the source made its calls: active means growth percent below 10; inactive means the rest.

In the first assay the test system is PC-3 prostate. Nature of the assay: NCI-60 one-dose screen, 48 h (100 = growth as untreated, 0 = no growth, -100 = all killed). The following applies: 10 µM unless noted.
`COc1ccccc1-c1nc2ccc3[nH]ncc3c2c2c1CCCC2`: the growth was 82%.

Regarding `O=c1ccc2nc(-c3ccccc3)nn(-c3ccccn3)c-2c1`, the growth was 83.5%.

Consider `Nc1ncc(-c2ccc3ncnc(N4CCc5cc(F)c(Cl)cc54)c3c2)cc1C=O`, for which the growth was 20.1%.

Turning to `C#Cc1ccc(NC(=O)Cc2ccc(/C=C/C(=O)c3nccn3C)cc2)cc1`, the growth was 39.6%.

On to `CCCCN(CCC#N)C(N)=O`, for which the growth is 91.2%.

On to `COc1ccc(-c2cn(Cc3ccc4c(Br)cc(Br)c(O)c4n3)nn2)cc1`, for which the growth was 91.4%.

For `CCc1ccc(Cc2cnc(NC(=O)c3cc(C)oc3C)s2)cc1`, the growth is 37.7%.

Turning to `COc1cc(/C=C/c2cc(/C=C/c3ccc(O)c(OC)c3)n(C(=O)Nc3ccc(C)cc3C)n2)ccc1O`, the growth was -10.8% (active).

For the compound `Clc1nc(N2CCC[N+]3(CC2)CC[N+]2(CCCNCC2)CC3)nc(N2CCC[N+]3(CC2)CC[N+]2(CCCNCC2)CC3)n1` (stereo not drawn), the growth was 101%.

Consider `O=S(=O)(Nc1ccc(Br)cc1)c1ccc(-c2cnc(C3CC3)o2)cc1`, for which the growth is 29.2%.

Regarding `O=C1N/C(=N/N=C(c2ccccc2)c2ccccc2)S/C1=C\c1ccc(Br)cc1`, the growth was 89.8%.

Regarding `COc1cc(OCc2cccc(-c3ccc4c(c3)OCCO4)c2C)cc(OC)c1C=O`, the growth is 65.5%.

Consider `COC(=O)c1c(C)nc(C)c2c1C(=O)C(Br)=C(NCCCCO)C2=O`, for which the growth is 62.5%.

As to `COc1ccc(CNc2c3ccccc3nc3ccccc23)cc1OC`, the growth is 22%.

Turning to `COc1cc(/C=C/C(=O)c2ccc(-n3cc(CN4CCN(c5cc6c(cc5F)c(=O)c(C(=O)O)cn6C5CC5)CC4)nn3)cc2)cc(OC)c1OC`, the growth is 84.7%.

With `CCCCCC(C)(O)C(C(=O)O)c1ccccc1` (stereo not drawn), the growth was 93.2%.

With `C[C@@H]1N=C(c2ccc(Cl)cc2Cl)Nc2nc3ccccn3c2C1=O`, the growth was 39.1%.

`O=C(Nc1ccccc1)Nc1ccccc1CNc1nc(Nc2ccc(OCCN3CCCC3)cc2)ncc1Cl`: the growth was 76.1%.

`COc1ccc(S(=O)(=O)N(C)c2oc(-c3ccc(Cl)cc3)nc2C#N)cc1`: the growth is 87.4%.

Consider `COc1cccc(C(=O)Nc2cccc(NC(=O)c3ccccn3)c2)c1`, for which the growth is 98.3%.

On to `CS(=O)(=O)c1ccc(/C(=N/NC(N)=S)c2ccc(F)cc2)cc1`, for which the growth is 103%.

In the case of `CSc1nc(N)c2c(n1)NC(c1ccccc1)C1CCc3ccccc3C1=N2` (stereo not drawn), the growth was 11.9%.

As to `COc1cccc(CNc2nnc(C)c(C)n2)c1O`, the growth is 87.2%.

For `COc1ccc(NC(=O)CSc2oc(-c3ccccc3)nc2S(=O)(=O)c2ccc(Cl)cc2)c(OC)c1`, the growth was 61%.

For the compound `O=C(c1ccc(F)cc1)C1CCN(CCn2c(=O)[nH]c3ccccc3c2=O)CC1`, the growth was 87.4%.

With `CC(=O)OCC(=O)O[C@@H]1C[C@]2(C(C)C)O[C@@]1(C)[C@@H]1CC[C@@H](C)[C@H]1[C@@H]2OC(=O)/C=C/c1ccccc1`, the growth was 58.6%.

In the case of `O=C(Nc1ncc(Cc2ccccc2)s1)c1cc(-c2ccccc2)nc2ccccc12`, the growth was 94.8%.

Turning to `O=c1cc(-c2nccc3c2[nH]c2ccccc23)c2cc(Cl)ccc2o1`, the growth was 30.7%.

In the case of `O=C(CN1C(=O)NC2NC(=O)NC21)N/N=C/c1cccc([N+](=O)[O-])c1` (stereo not drawn), the growth was 106%.

As for `CCCCCCCCCCCCCC[n+]1ccc2c(C)c3c(c(C)c2c1)c1cc(O)ccc1n3CC`, the growth is -88% (active).

In the case of `C=C(C)[C@@H]1CCC[C@]2(C(=O)OC)CC[C@]3(C)[C@@H](CC[C@@H]4[C@@]5(C)CCCNC(C)(C)[C@@H]5CC[C@]43C)[C@@H]12`, the growth is 74.1%.

`COc1cc2c(cc1-c1c(C)noc1C)ncc1nc(C3CCOCC3)n(C3CCC(OC(F)F)CC3)c12` (stereo not drawn): the growth was 44.8%.

`O=C1CCC(C(=O)N/N=C/c2ccc([N+](=O)[O-])cc2)N1` (stereo not drawn): the growth is 95.3%.

Consider `COc1cc(C(=O)/C=C/c2c(-c3cccs3)nc3sc(C)cn23)cc(OC)c1OC`, for which the growth was 8.02% (active).

In the case of `O=C(NS(=O)(=O)c1ccccc1)n1cc(-c2ccncc2)c(-c2cc(O)cc(Cl)c2)n1`, the growth was 95%.

Take `COC(CCP(=O)(c1ccccc1)c1ccccc1)(C(=O)c1ccccc1)c1ccccc1` (stereo not drawn): the growth was -46.2% (active).

For the compound `Cn1nc(-c2ccc(Cl)cc2)nc2c(=O)n(C)c(=O)nc1-2`, the growth was 16.6%.

`CC1(C)CCC[C@]23C(=O)O[C@](O)(C(=O)C4=C[C@@](C)(/C=C/CCCc5ccc6ccc7cccc8ccc5c6c78)CC[C@@]42O)[C@@H]13`: the growth was -48.8% (active).

Consider `COc1ccc(C2=C/C(=C\c3ccccc3O)C(=O)N2Cc2ccccc2)cc1`, for which the growth is 52.2%.

A further assay deals with SK-MEL-5 melanoma. The assay is described as above. The conditions noted are these: 10 µM unless noted.
For `COc1ccccc1-c1nc2ccc3[nH]ncc3c2c2c1CCCC2`, the growth was 83.4%.

On to `O=c1ccc2nc(-c3ccccc3)nn(-c3ccccn3)c-2c1`, for which the growth is 76.6%.

Turning to `Nc1ncc(-c2ccc3ncnc(N4CCc5cc(F)c(Cl)cc54)c3c2)cc1C=O`, the growth was 2.88% (active).

On to `C#Cc1ccc(NC(=O)Cc2ccc(/C=C/C(=O)c3nccn3C)cc2)cc1`, for which the growth was 87.3%.

Consider `CCCCN(CCC#N)C(N)=O`, for which the growth is 99.5%.

On to `COc1ccc(-c2cn(Cc3ccc4c(Br)cc(Br)c(O)c4n3)nn2)cc1`, for which the growth was 98.6%.

Consider `CCc1ccc(Cc2cnc(NC(=O)c3cc(C)oc3C)s2)cc1`, for which the growth is 36.8%.

Take `COc1cc(/C=C/c2cc(/C=C/c3ccc(O)c(OC)c3)n(C(=O)Nc3ccc(C)cc3C)n2)ccc1O`: the growth is -83.4% (active).

Take `Clc1nc(N2CCC[N+]3(CC2)CC[N+]2(CCCNCC2)CC3)nc(N2CCC[N+]3(CC2)CC[N+]2(CCCNCC2)CC3)n1` (stereo not drawn): the growth is 102%.

On to `O=S(=O)(Nc1ccc(Br)cc1)c1ccc(-c2cnc(C3CC3)o2)cc1`, for which the growth was 19.2%.

`O=C1N/C(=N/N=C(c2ccccc2)c2ccccc2)S/C1=C\c1ccc(Br)cc1`: the growth is 97.2%.

In the case of `COc1cc(OCc2cccc(-c3ccc4c(c3)OCCO4)c2C)cc(OC)c1C=O`, the growth was -9.95% (active).

Consider `COC(=O)c1c(C)nc(C)c2c1C(=O)C(Br)=C(NCCCCO)C2=O`, for which the growth was -53.4% (active).

With `COc1ccc(CNc2c3ccccc3nc3ccccc23)cc1OC`, the growth is 17.5%.

As for `COc1cc(/C=C/C(=O)c2ccc(-n3cc(CN4CCN(c5cc6c(cc5F)c(=O)c(C(=O)O)cn6C5CC5)CC4)nn3)cc2)cc(OC)c1OC`, the growth was 79.7%.

As to `CCCCCC(C)(O)C(C(=O)O)c1ccccc1` (stereo not drawn), the growth was 101%.

Consider `C[C@@H]1N=C(c2ccc(Cl)cc2Cl)Nc2nc3ccccn3c2C1=O`, for which the growth was 39.6%.

As for `O=C(Nc1ccccc1)Nc1ccccc1CNc1nc(Nc2ccc(OCCN3CCCC3)cc2)ncc1Cl`, the growth is 57.2%.

In the case of `COc1ccc(S(=O)(=O)N(C)c2oc(-c3ccc(Cl)cc3)nc2C#N)cc1`, the growth is 86.1%.

Turning to `COc1cccc(C(=O)Nc2cccc(NC(=O)c3ccccn3)c2)c1`, the growth is 97.3%.

Turning to `CS(=O)(=O)c1ccc(/C(=N/NC(N)=S)c2ccc(F)cc2)cc1`, the growth was 102%.

With `CSc1nc(N)c2c(n1)NC(c1ccccc1)C1CCc3ccccc3C1=N2` (stereo not drawn), the growth was 51%.

For the compound `COc1cccc(CNc2nnc(C)c(C)n2)c1O`, the growth is 91.6%.

For the compound `COc1ccc(NC(=O)CSc2oc(-c3ccccc3)nc2S(=O)(=O)c2ccc(Cl)cc2)c(OC)c1`, the growth is 66.3%.

`O=C(c1ccc(F)cc1)C1CCN(CCn2c(=O)[nH]c3ccccc3c2=O)CC1`: the growth is 94.2%.

Regarding `CC(=O)OCC(=O)O[C@@H]1C[C@]2(C(C)C)O[C@@]1(C)[C@@H]1CC[C@@H](C)[C@H]1[C@@H]2OC(=O)/C=C/c1ccccc1`, the growth was 74.4%.

Regarding `O=C(Nc1ncc(Cc2ccccc2)s1)c1cc(-c2ccccc2)nc2ccccc12`, the growth was 98.8%.

With `O=c1cc(-c2nccc3c2[nH]c2ccccc23)c2cc(Cl)ccc2o1`, the growth was 32.1%.

On to `O=C(CN1C(=O)NC2NC(=O)NC21)N/N=C/c1cccc([N+](=O)[O-])c1` (stereo not drawn), for which the growth was 100%.

Turning to `CCCCCCCCCCCCCC[n+]1ccc2c(C)c3c(c(C)c2c1)c1cc(O)ccc1n3CC`, the growth was -89.9% (active).

As to `C=C(C)[C@@H]1CCC[C@]2(C(=O)OC)CC[C@]3(C)[C@@H](CC[C@@H]4[C@@]5(C)CCCNC(C)(C)[C@@H]5CC[C@]43C)[C@@H]12`, the growth is 90%.

For the compound `COc1cc2c(cc1-c1c(C)noc1C)ncc1nc(C3CCOCC3)n(C3CCC(OC(F)F)CC3)c12` (stereo not drawn), the growth was 27.2%.

Turning to `O=C1CCC(C(=O)N/N=C/c2ccc([N+](=O)[O-])cc2)N1` (stereo not drawn), the growth was 104%.

Regarding `COc1cc(C(=O)/C=C/c2c(-c3cccs3)nc3sc(C)cn23)cc(OC)c1OC`, the growth was -56.5% (active).

In the case of `O=C(NS(=O)(=O)c1ccccc1)n1cc(-c2ccncc2)c(-c2cc(O)cc(Cl)c2)n1`, the growth is 98.9%.

For the compound `COC(CCP(=O)(c1ccccc1)c1ccccc1)(C(=O)c1ccccc1)c1ccccc1` (stereo not drawn), the growth is 34.3%.

With `Cn1nc(-c2ccc(Cl)cc2)nc2c(=O)n(C)c(=O)nc1-2`, the growth was -98.5% (active).

As for `CC1(C)CCC[C@]23C(=O)O[C@](O)(C(=O)C4=C[C@@](C)(/C=C/CCCc5ccc6ccc7cccc8ccc5c6c78)CC[C@@]42O)[C@@H]13`, the growth was -96.3% (active).

As to `COc1ccc(C2=C/C(=C\c3ccccc3O)C(=O)N2Cc2ccccc2)cc1`, the growth was 66.2%.
